An excerpt weighted towards active compounds, which were near 18% of everything screened.
DT40 TDP1 CPT: growth inhibition of DT40 Tdp1-/-;hTDP1 cells with camptothecin (screen for TDP1 inhibitors); chicken DT40 Tdp1-/-;hTDP1 cells + 20 nM CPT, ATP luminescence, 48 h; Potency, µM (series often up to 46.2 µM), for inactives: at the highest dose activity change, negative = growth inhibition, hits mostly inhibitors; actives 12% (n = 420,000); AID 686979; further: potency means the concentration at half of the fitted maximal effect; nearly all actives have a fitted effect of over 55% in size
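Chicken DT40 Tdp1-/- cells stably complemented with human TDP1 were seeded at 400 cells/well in medium containing 20 nM camptothecin, exposed to pin-transferred compounds, and grown at 37 °C for at least 48 hr. Viability was read as ATP luminescence.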
RORgamma inh: blocks mouse ROR gamma transcriptional activity. Potency, µM (top dose mostly 53.6 µM), without a hit: at the highest dose activity change, negative = inhibition, actives largely listed as inhibitors. AID 2551. actives 5.4% (n = 310,000). Drosophila S2 Gal4-RORgamma UAS-luciferase reporter, 20 h; further: potency means the concentration at half of the fitted maximal effect; nearly all actives have a fitted effect of over 60% in size
Target sequence (P51450 whole entry, looked up, the tested form may be a part): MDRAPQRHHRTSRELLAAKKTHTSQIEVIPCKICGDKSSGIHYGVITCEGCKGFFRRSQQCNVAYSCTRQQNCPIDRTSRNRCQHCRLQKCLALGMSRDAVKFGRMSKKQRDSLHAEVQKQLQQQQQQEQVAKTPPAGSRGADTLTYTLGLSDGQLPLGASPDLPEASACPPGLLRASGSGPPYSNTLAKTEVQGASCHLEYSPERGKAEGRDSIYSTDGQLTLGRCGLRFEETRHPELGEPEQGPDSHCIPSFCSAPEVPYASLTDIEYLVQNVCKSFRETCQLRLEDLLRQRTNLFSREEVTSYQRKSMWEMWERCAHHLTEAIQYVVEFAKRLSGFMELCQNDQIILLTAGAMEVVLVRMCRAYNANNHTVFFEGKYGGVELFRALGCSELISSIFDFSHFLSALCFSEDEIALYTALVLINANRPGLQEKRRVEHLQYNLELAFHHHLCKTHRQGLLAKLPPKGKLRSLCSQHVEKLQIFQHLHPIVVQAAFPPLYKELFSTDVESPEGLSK
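Stably transfected Drosophila Schneider cells are the test system, with ROR gamma fused to Gal4 and luciferase under UAS control; luminescence is read after 20 hr of 700 uM copper sulfate induction at ambient temperature.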
LDHA inh: blocks human lactate dehydrogenase A; P00338; purified LDHA, NADH/diaphorase-resazurin fluorescence; active compounds read low; activity change, % (values are at about 110 or 230 µM); actives 0.15% (n = 480,000); AID 1347041; in the data active means activity change below about -30%; inconclusive means mostly about -25% to -30%;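 further: plate controls were DMSO wells for no effect and wells without enzyme for full effect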
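Human LDH5 (2 nM) was incubated with 0.06 mM NADH and 0.2 mM pyruvate for 5 min at room temperature in Tris pH 7.4. Remaining NADH was coupled through diaphorase/resazurin, and resorufin fluorescence was read at 0 and 20 min.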
DT40 TDP1 no CPT: qHTS for Inhibitors of human tyrosyl-DNA phosphodiesterase 1 (TDP1): qHTS in cells in absence of CPT; DT40 Tdp1-/- hTDP1 cells, no CPT, ATP luminescence, 48 h; Potency, µM (titrated, usually from 46.2 µM), for inactives: top-dose activity change, negative = growth inhibition, hits mostly inhibitors; actives 15% (n = 420,000); AID 686978, 2013; further: potency means the concentration at half of the fitted maximal effect; nearly all actives have a fitted effect of over 55% in size
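Seeded 400 DT40-hTDP1 cells/well (vehicle DMSO, no 20 nM CPT); pinned compounds; ≥48 hr at 37 °C; CellTiter-Glo luminescence as viability measure.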
VP16 counter: Gal4-VP16 reporter inhibition counter-screen; AID 2546; Drosophila S2 Gal4-VP16 UAS-luciferase, luminescence, 20 h; actives 3.5% (n = 310,000); Potency, µM (titrated, usually from 53.6 µM), for inactives: at the highest dose activity, negative = inhibition, hits mostly inhibitors;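 further: Gal4-VP16 expression switched on by copper sulfate through the metallothionein promoter; potency means the concentration at half of the fitted maximal effect; nearly all actives have a fitted effect of over 50% in size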
IL1B secr inh: blocks inflammasome-driven IL-1 beta release | actives 4.7% (n = 360,000) | THP-1 LPS/ATP IL-1B secretion, AlphaLISA, 16 h; active compounds read low | activity change, % at 57.5 µM; in the data active means activity change below about -50%; inconclusive means mostly about -30% to -49%
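Secreted IL-1B measured by AlphaLISA bead assay after 16 h compound exposure of THP-1 cells; compounds (final up to 57.5 uM) added 1 h before LPS (250 ng/mL) and ATP (1.25 mM) stimulation; lower signal means less secretion.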
* marks the source's active call; other numbers are inactive results; ? = inconclusive; / = no result given; ! = repeats disagree; [ ] = dose if it differs, or a comment. Unless noted, the call rests on the fitted dose curve; in most records, active means well fitted curve in the direction sought with a large enough effect; inconclusive means small, poorly fitted or top-dose-only effect, or another doubt; inactive means no such curve, though single readings can be large; an effect the other way counts as inactive or inconclusive. Unless noted, on the % scale 0 is the no-effect control and ±100 the full control effect.

SMILES	DT40 TDP1 CPT	RORgamma inh	LDHA inh	DT40 TDP1 no CPT	VP16 counter	IL1B secr inh
CCC1CN(C(=O)Nc2cccc3c2CCCC3)c2cc(Cl)ccc2O1 (stereo not drawn)	?	/	4	21µM*	/	/
CCN(CC(=O)NCc1ccc(Cl)cc1)C(=O)Cn1nc(C(=O)O)c2ccccc2c1=O	/	/	1	/	/	/
CCOC(=O)c1[nH]c(C)c(CCC(=O)N2CCN(c3cc(C)ccc3C)CC2)c1C	?	/	-9	23µM*	/	/
Cc1csc(NC(=O)C2COc3ccccc3O2)n1 (stereo not drawn)	?	14µM*	0	-20%	11µM*	16
COc1cc(OC)c(OC)cc1/C=C/c1nc2cc3ccccc3cc2c(=O)n1-c1ccccc1Br	?	/	3	?	/	/
COC(=O)c1ccccc1NC(=O)C1CCCC1	-10%	0%	1	-22%	-14%	7
Cc1cc(O)c(C(C[N+](=O)[O-])c2ccc(Cl)cc2Cl)c(=O)o1 (stereo not drawn)	18µM*	16µM*	2	16µM*	?	1
CC(C)(C)n1cnc2cc(NCc3ccc(Br)cc3)ccc21	?	?	20	?	?	?
COc1cc2c(c(OC)c1OC)-c1ccc(NC(=O)c3ccc(F)cc3)c(=O)cc1[C@@H](NC(C)=O)CC2	8.2µM*	44%	-7	7.3µM*	1%	14
COc1ccc(CN2CCN(Cc3c[nH]c4ccccc34)CC2CCO)cc1C (stereo not drawn)	6.5µM*	?	-4	9.2µM*	0%	?
O=C(CSc1ncnc2nc[nH]c12)Nc1nnc(SCc2ccc(Cl)c(Cl)c2)s1	-28%	-42%	-10	18µM*	-3%	19
O=C1c2ccccc2/C(=C\C#Cc2ccccn2)N1c1ccccc1	?	/	0	?	/	-100*
CC1(Cc2ccccc2OC(F)(F)F)C(=O)Nc2ccc(S(=O)(=O)NC3CCCCC3)cc21 (stereo not drawn)	?	/	0	?	/	-2
CCc1ccc(CNc2ccc3c(c2)ncn3C(C)(C)C)cc1	21µM*	?	25	21µM*	?	-78*
O=C(CCc1nnc2n(Cc3ccccc3Cl)c(=O)c3ccccc3n12)Nc1ccc(F)cc1	5.8µM*	/	-19	5.2µM*	/	/
COc1ccc(NC(=O)c2ccc(-c3c(C)noc3C)c3ccoc23)cc1	?	/	-1	?	/	0
CC1CCCN(CCS(=O)c2ccccc2)C1 (stereo not drawn)	/	/	-9	/	/	/
CC(/C=C1\SC(=S)N(NC(=O)c2cccc(O)c2)C1=O)=C\c1ccccc1	7%	34%	3	-19%	?	-101*
CCSc1ncc(Cl)c(C(=O)Nc2sc3c(c2C(=O)NCCOC)CCCC3)n1	-9%	/	-5	?	/	/
COCc1cc(=O)[nH]c(/N=C(\N)Nc2ccc(Oc3ccccc3)cc2)n1	-23%	?	-8	?	-13%	32
CCOC(=O)C[N+](C)(C)CCOC1CC2CCC1(C)C2(C)C (stereo not drawn)	16µM*	24%	-7	7.3µM*	-1%	-5
C[C@@H](C(=O)NCCc1ccccc1)N1C(=O)N2CCc3c([nH]c4ccccc34)[C@@]2(C)C1=O	18µM*	28%	2	?	-21%	7
CCOc1ccc(/C=C2\SC(=S)N(CC(=O)N(CCO)C(C)(C)C)C2=O)cc1	?	7.1µM*	-1	?	11µM*	-123*
O=C(Nc1ccc(Cl)c(C(F)(F)F)c1)c1ccccc1	/	/	4	/	/	/
CC(=O)NNC(=S)Nc1cc(S(=O)(=O)N(C)C)ccc1C	-2%	-8%	-5	?	2%	10
SMILES	DT40 TDP1 CPT	RORgamma inh	LDHA inh	DT40 TDP1 no CPT	VP16 counter	IL1B secr inh
O=C(CCl)Nc1ccc(N=Nc2ccccc2)cc1	2.9µM*	?	-1	?	?	-98*
CNc1snc(C)c1C(=O)N(C)CCOc1ccc(F)cc1	/	/	2	/	/	/
O=C(NCc1ccc2c(c1)OCO2)c1ccccc1	-8%	?	1	-9%	21%	-8
Cc1nc(SCC(=O)N(CC(C)C)C2CCS(=O)(=O)C2)c2ccccc2n1 (stereo not drawn)	-24%	/	-12	?	/	-24
Cc1ccc(N/N=C/c2cccc(C(F)(F)F)c2)cc1Cl	/	/	4	/	/	/
CN1C(=O)c2cccc(NCCCCCCN3C(=O)c4ccccc4C3=O)c2C1=O	21µM*	14%	1	9.2µM*	0%	?
O=C(N/N=C/c1ccc(Cl)cc1Cl)c1ccc2nc[nH]c2c1	?	0%	-15	?	11%	-19
COc1ccc(C2=NC(c3ccccc3)=Nc3ccc(C)cc3N2)cc1	26µM*	/	-5	21µM*	/	/
Cc1cc(OCC(=O)NNC(=S)NC(=O)c2cccs2)ccc1Cl	?	7.9µM*	-4	?	?	4
Cc1ccc(CNS(=O)(=O)c2ccc3c(c2)CCN3C(=O)C2CCC2)cc1	?	2%	-2	?	0%	12
Cn1c(=O)c2[nH]c(CCCCCCCc3nc4ccccc4[nH]3)nc2n(C)c1=O	23µM*	/	-8	13µM*	/	-19
CCOC(=O)Cn1c(S(=O)(=O)Cc2ccccc2)nc2ccccc21	-2%	-17%	-14	?	20%	15
CN(CCO)C(=O)c1ccc(-c2nn(C)c(=O)c3ccccc23)cc1	-21%	-26%	-7	-9%	-3%	28
C=CCOc1nc2c(c(=O)n(Cc3ccccc3)c(=O)n2C)n1C	/	/	1	/	/	/
CCOc1ccccc1OCC(=O)Nc1cc(S(=O)(=O)N2CCCCC2)ccc1N1CCN(CC)CC1	23µM*	/	-13	16µM*	/	-27
CC1(OC(=O)CCc2ccccc2)C(=O)C=C2C=C(c3ccc(C#N)cc3)N(C3CCCC3)C=C2C1=O (stereo not drawn)	23µM*	27%	-9	15µM*	-7%	13
COc1ccc(OC)c(Nc2nc(NCC(C)O)nc3c2cnn3-c2ccccc2)c1 (stereo not drawn)	/	/	-15	/	/	/
Cc1ccc(/C=c2\sc3nc(-c4cccnc4)nn3c2=O)cc1	?	3%	2	29µM*	-1%	0
CC(C)(C)c1ccc(O)c(/C=N\O)c1	-11%	11µM*	-7	-13%	?	-9
COc1ccc(OC)c2sc(N(CCN(C)C)C(=O)/C=C/c3cccs3)nc12	?	16µM*	-5	?	10µM*	-103*

Screens: PubChem BioAssay, National Center for Advancing Translational Sciences (NCATS)
